From PubChem BioAssay (Tox21)
Values joined by “and” are separate entries in the source; they are usually repeats but may differ in a detail not shown here. Identical values can stand only once. Records with an inconclusive call do not appear. Entries that show only a call come without a potency. Some compounds were tested as several samples or in several runs, with calls that do not always agree. Active and inactive are the calls of the source. Unless noted, the call rests on the fitted dose curve.

Test system: not listed separately
Assay: qHTS assay to identify small molecule agonists of the sonic hedgehog signaling (Shh) pathway (AID 1259368);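 further: NIH/3T3-derived 3T3Gli1-Luc cells carrying a stable Gli1-driven firefly luciferase reporter; nearly all actives have a fitted effect of over 15% in size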
Conditions: NIH/3T3 Gli1-Luc reporter, luciferase, 24 h, stronger effect = higher value; series mostly up to 92.4 µM
Outline: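 NIH/3T3-derived 3T3Gli1-Luc cells with stably integrated Gli1-driven firefly luciferase, 2,000 cells/well, compounds added after 4 hr. Incubated 24 hr at 37C, 5% CO2; luminescence read after 30 min with luciferase reagent at room temperature.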

SMILES	outcome
Cc1noc(NS(=O)(=O)c2ccc(N)cc2)c1C	inactive
CC(C)(Oc1ccc(C2CC2(Cl)Cl)cc1)C(=O)O (stereo unspecified)	inactive
CCCC(CCC)C(=O)O	inactive
OC(Cn1cncn1)(Cn1cncn1)c1ccc(F)cc1F	inactive
CCCCC1C(=O)N(c2ccccc2)N(c2ccccc2)C1=O	inactive
O=c1cc[nH]c(=S)[nH]1	inactive
CC(C)[C@@H]1CC[C@@H](C)C[C@H]1O	inactive
Cc1cc(=O)n(-c2ccccc2)n1C	inactive
NC(=O)c1ccccc1O	inactive
NNC(=O)c1ccncc1	inactive
CCCNC(=O)NS(=O)(=O)c1ccc(Cl)cc1	inactive
NC(N)=O	inactive
CCCC(O)C(CC)CO (stereo unspecified)	inactive
CCCCC(CC)COC(=O)/C=C/c1ccc(OC)cc1 (stereo unspecified)	inactive
NS(=O)(=O)c1cc(C(=O)O)c(NCc2ccco2)cc1Cl	inactive
Nc1ccc(C(=O)O)cc1	inactive
O=C(O)CCCCC(=O)O	inactive
CCCN(CCC)S(=O)(=O)c1ccc(C(=O)O)cc1	inactive

SMILES	outcome
NC(N)=NC(=O)c1nc(Cl)c(N)nc1N	inactive
Cc1ccc(O)cc1	inactive
NC(=O)c1cnccn1	inactive
C1N2CN3CN1CN(C2)C3	inactive
C[C@]12C=CC(=O)C=C1CC[C@@H]1[C@@H]2[C@@H](O)C[C@@]2(C)[C@H]1CC[C@]2(O)C(=O)CO	inactive
Nc1ccn([C@H]2CC[C@@H](CO)O2)c(=O)n1	inactive
CC1(C)[C@@H]2CC[C@@]1(C)C(=O)C2	inactive
O=C(c1ccccc1)c1ccccc1	inactive
Nc1ccc(O)c(C(=O)O)c1	inactive
COc1ccc2[nH]cc(CCNC(C)=O)c2c1	inactive
Cc1ccc(S(=O)(=O)NC(=O)NN2CCCCCC2)cc1	inactive
Cc1ccc(C)c(OCCCC(C)(C)C(=O)O)c1	inactive
Nc1ccc(S(=O)(=O)c2ccc(N)cc2)cc1	inactive
Oc1ccc(/C=C/c2cc(O)cc(O)c2)cc1	inactive
CC(=O)Nc1nnc(S(N)(=O)=O)s1	inactive
CC(=O)NS(=O)(=O)c1ccc(N)cc1	inactive
Cn1cc[nH]c1=S	inactive
O=c1ccc2ccccc2o1	inactive

Test system: not listed separately
Assay: qHTS assay to identify small molecule antagonists of the sonic hedgehog signaling (Shh) pathway (AID 1259369); further: nearly all actives have a fitted effect of over 45% in size; further: potency means the concentration at half of the fitted maximal effect
Conditions: NIH/3T3 Gli1-Luc reporter, Shh antagonist, luminescence 24 h; series mostly up to 92.4 µM
Outline: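 NIH/3T3-derived Gli1-Luc reporter cells plated 4 h, dosed with compound, then stimulated with conditioned medium for 24 h at 37 C. Firefly luciferase luminescence read after 30 min with detection reagent at room temperature.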

SMILES	Potency
Cc1noc(NS(=O)(=O)c2ccc(N)cc2)c1C	inactive
CC(C)(Oc1ccc(C2CC2(Cl)Cl)cc1)C(=O)O (stereo unspecified)	inactive
CCCC(CCC)C(=O)O	inactive
OC(Cn1cncn1)(Cn1cncn1)c1ccc(F)cc1F	inactive
CCCCC1C(=O)N(c2ccccc2)N(c2ccccc2)C1=O	inactive
O=c1cc[nH]c(=S)[nH]1	inactive
CC(C)[C@@H]1CC[C@@H](C)C[C@H]1O	inactive and 31.6 µM (active)
Cc1cc(=O)n(-c2ccccc2)n1C	inactive
NC(=O)c1ccccc1O	inactive
NNC(=O)c1ccncc1	inactive
CCCNC(=O)NS(=O)(=O)c1ccc(Cl)cc1	inactive
NC(N)=O	7.28 µM (active) and inactive and 68.6 µM (active)
CCCC(O)C(CC)CO (stereo unspecified)	inactive
CCCCC(CC)COC(=O)/C=C/c1ccc(OC)cc1 (stereo unspecified)	inactive
NS(=O)(=O)c1cc(C(=O)O)c(NCc2ccco2)cc1Cl	inactive
Nc1ccc(C(=O)O)cc1	inactive
O=C(O)CCCCC(=O)O	inactive
CCCN(CCC)S(=O)(=O)c1ccc(C(=O)O)cc1	inactive

SMILES	Potency
NC(N)=NC(=O)c1nc(Cl)c(N)nc1N	inactive
Cc1ccc(O)cc1	inactive
NC(=O)c1cnccn1	inactive
C1N2CN3CN1CN(C2)C3	inactive
C[C@]12C=CC(=O)C=C1CC[C@@H]1[C@@H]2[C@@H](O)C[C@@]2(C)[C@H]1CC[C@]2(O)C(=O)CO	inactive
Nc1ccn([C@H]2CC[C@@H](CO)O2)c(=O)n1	inactive
CC1(C)[C@@H]2CC[C@@]1(C)C(=O)C2	inactive
O=C(c1ccccc1)c1ccccc1	inactive
Nc1ccc(O)c(C(=O)O)c1	inactive
COc1ccc2[nH]cc(CCNC(C)=O)c2c1	inactive
Cc1ccc(S(=O)(=O)NC(=O)NN2CCCCCC2)cc1	inactive
Cc1ccc(C)c(OCCCC(C)(C)C(=O)O)c1	inactive
Nc1ccc(S(=O)(=O)c2ccc(N)cc2)cc1	inactive
Oc1ccc(/C=C/c2cc(O)cc(O)c2)cc1	9.78 µM (active) and 17.2 µM (active)
CC(=O)Nc1nnc(S(N)(=O)=O)s1	inactive
CC(=O)NS(=O)(=O)c1ccc(N)cc1	inactive
Cn1cc[nH]c1=S	inactive
O=c1ccc2ccccc2o1	inactive

Molecular target: Estrogen receptor beta (Homo sapiens) (UniProt Q92731)
Sequence (Q92731 whole entry, looked up): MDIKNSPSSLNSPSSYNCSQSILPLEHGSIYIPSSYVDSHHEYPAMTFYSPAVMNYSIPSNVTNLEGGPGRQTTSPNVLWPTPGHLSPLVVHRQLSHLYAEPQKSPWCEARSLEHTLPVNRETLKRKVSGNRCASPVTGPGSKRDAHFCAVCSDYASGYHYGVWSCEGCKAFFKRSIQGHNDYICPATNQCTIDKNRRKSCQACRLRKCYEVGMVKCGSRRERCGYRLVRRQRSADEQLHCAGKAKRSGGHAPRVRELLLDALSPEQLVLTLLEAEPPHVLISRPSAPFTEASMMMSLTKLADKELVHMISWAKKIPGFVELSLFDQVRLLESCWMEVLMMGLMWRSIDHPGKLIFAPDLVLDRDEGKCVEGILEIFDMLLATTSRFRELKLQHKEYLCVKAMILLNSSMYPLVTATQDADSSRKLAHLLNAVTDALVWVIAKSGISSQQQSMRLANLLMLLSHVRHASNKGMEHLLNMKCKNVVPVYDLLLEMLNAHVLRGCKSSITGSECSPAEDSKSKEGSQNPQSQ
Assay: qHTS assay to identify small molecule agonists of the estrogen receptor beta (ER-beta) signaling pathway (AID 1259377; active means well fitted activation curve with a large enough effect in the signal ratio in the repeat runs, not every such curve was filed as active; the % refers to the signal ratio)
Conditions: ER-beta-UAS-bla HEK293T, beta-lactamase FRET ratio, 16 h; series mostly up to 92.4 µM
Outline: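 qHTS in ER-beta-UAS-bla HEK293T cells: 6 hr settling, then 16 hr compound at 37C, then LiveBLAzer substrate 2 h at RT before fluorescence reading.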

SMILES	outcome
Cc1noc(NS(=O)(=O)c2ccc(N)cc2)c1C	inactive
CC(C)(Oc1ccc(C2CC2(Cl)Cl)cc1)C(=O)O (stereo unspecified)	inactive
OC(Cn1cncn1)(Cn1cncn1)c1ccc(F)cc1F	inactive
CCCCC1C(=O)N(c2ccccc2)N(c2ccccc2)C1=O	inactive
O=c1cc[nH]c(=S)[nH]1	inactive
CC(C)[C@@H]1CC[C@@H](C)C[C@H]1O	inactive
Cc1cc(=O)n(-c2ccccc2)n1C	inactive
NC(=O)c1ccccc1O	inactive
NNC(=O)c1ccncc1	inactive
CCCNC(=O)NS(=O)(=O)c1ccc(Cl)cc1	inactive
NC(N)=O	inactive
CCCC(O)C(CC)CO (stereo unspecified)	inactive
Nc1ccc(C(=O)O)cc1	inactive
CCCN(CCC)S(=O)(=O)c1ccc(C(=O)O)cc1	inactive
NC(N)=NC(=O)c1nc(Cl)c(N)nc1N	inactive
Cc1ccc(O)cc1	inactive
NC(=O)c1cnccn1	inactive
C1N2CN3CN1CN(C2)C3	inactive
C[C@]12C=CC(=O)C=C1CC[C@@H]1[C@@H]2[C@@H](O)C[C@@]2(C)[C@H]1CC[C@]2(O)C(=O)CO	inactive
Nc1ccn([C@H]2CC[C@@H](CO)O2)c(=O)n1	inactive
CC1(C)[C@@H]2CC[C@@]1(C)C(=O)C2	inactive
Nc1ccc(O)c(C(=O)O)c1	inactive
COc1ccc2[nH]cc(CCNC(C)=O)c2c1	inactive
Cc1ccc(S(=O)(=O)NC(=O)NN2CCCCCC2)cc1	inactive
Cc1ccc(C)c(OCCCC(C)(C)C(=O)O)c1	inactive
CC(=O)Nc1nnc(S(N)(=O)=O)s1	inactive
CC(=O)NS(=O)(=O)c1ccc(N)cc1	inactive
Cn1cc[nH]c1=S	inactive
O=c1ccc2ccccc2o1	inactive
